Results taken from PubChem BioAssay.
Active and inactive are the calls of the source. Unless noted, the rule behind the calls is not given here.

How the values were obtained:
[1] = A549 cell viability effects, profiling panel, calcein-AM fluorescence, 48 h, basal (AID 1162); conditions: higher = more signal; note: test concentration not given here
[2] = adipocyte viability effects, profiling panel, cell-based, 3T3-L1 adipocytes, calcein-AM fluorescence, 48 h, basal (AID 1163); conditions: 3T3-L1 adipocytes viability, higher = more signal; note: test concentration not given here
[3] = HepG2 cell viability effects, profiling panel, calcein-AM fluorescence, 48 h, basal (AID 1164); conditions: higher = more signal; note: test concentration not given here
[4] = MM1S cell viability effects, profiling panel, calcein-AM fluorescence, 48 h, basal (AID 1165); conditions: higher = more signal;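 note: viability of MM1S multiple myeloma cells under basal unstimulated conditions; test concentration not given here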
[5] = basal RPMI8226 viability, no added stimulus, profiling panel, cell-based, calcein-AM fluorescence, 48 h, PK04 Diversity Set (AID 1166); conditions: RPMI8226 myeloma viability, higher = more signal;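 note: cells grown under basal conditions without added stimulus; test concentration not given here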
[6] = basal HepG2 mitochondrial membrane potential changes, profiling panel, cell-based, JC-1 fluorescence, 24 h, 100 nL compound (AID 1167); conditions: higher = more signal; note: test concentration not given here
[7] = basal 3T3-L1 adipocyte mitochondrial potential changes, profiling panel, cell-based, JC-1 fluorescence, 3T3-L1 adipocytes, 24 h, 100 nL compound (AID 1168); conditions: JC-1 mitochondrial fluorescence, higher = more signal, called active from +8 up or from −8 down; note: test concentration not given here
[8] = basal RPMI8226 mitochondrial membrane potential changes, profiling panel, cell-based, JC-1 fluorescence, 24 h, 100 nL compound (AID 1169); conditions: RPMI8226 myeloma, JC-1 mitochondrial potential fluorescence, higher = more signal; note: test concentration not given here
[9] = basal MM1S mitochondrial membrane potential changes, profiling panel, cell-based, JC-1 fluorescence, 24 h, 100 nL compound (AID 1170); conditions: higher = more signal; note: test concentration not given here
[10] = A549 lung cancer cell viability effects, profiling panel, resazurin fluorescence, 24 h, PK04 Diversity Set (AID 1171); conditions: higher = more signal, called active from +8 up or from −8 down; note: test concentration not given here
[11] = HepG2 liver cancer cell viability effects, profiling panel, resazurin fluorescence, 24 h, PK04 Diversity Set (AID 1172); conditions: higher = more signal; note: test concentration not given here
[12] = basal S. cerevisiae growth modulation, no modifier, primary screen, OD600, strain BY4716, 24 h, basal condition (AID 1173); conditions: OD600, 24 h, higher = more signal, called active from +8 up or from −8 down
[13] = MM1S myeloma cell viability, profiling panel, resazurin fluorescence, basal, 24 h, PK04 Diversity Set (AID 1174); conditions: higher = more signal, called active from +8 up or from −8 down;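 note: MM1S multiple myeloma cell line; test concentration not given here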
[14] = target: Dihydroorotate dehydrogenase (quinone), mitochondrial (Plasmodium falciparum (isolate 3D7)) (UniProt Q08210); assay: PfDHODH enzyme inhibitors, primary screen, biochemical, C-terminal His tag, absorbance 600 nm (AID 1175); conditions: DCIP absorbance 600 nm, higher = more signal, called active from +8 up or from −8 down;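 note: recombinant parasite enzyme with a five histidine tag at its C terminus; test concentration not given here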
Dihydroorotate dehydrogenase (quinone), mitochondrial (Plasmodium falciparum (isolate 3D7)), sequence (Q08210 whole entry, looked up): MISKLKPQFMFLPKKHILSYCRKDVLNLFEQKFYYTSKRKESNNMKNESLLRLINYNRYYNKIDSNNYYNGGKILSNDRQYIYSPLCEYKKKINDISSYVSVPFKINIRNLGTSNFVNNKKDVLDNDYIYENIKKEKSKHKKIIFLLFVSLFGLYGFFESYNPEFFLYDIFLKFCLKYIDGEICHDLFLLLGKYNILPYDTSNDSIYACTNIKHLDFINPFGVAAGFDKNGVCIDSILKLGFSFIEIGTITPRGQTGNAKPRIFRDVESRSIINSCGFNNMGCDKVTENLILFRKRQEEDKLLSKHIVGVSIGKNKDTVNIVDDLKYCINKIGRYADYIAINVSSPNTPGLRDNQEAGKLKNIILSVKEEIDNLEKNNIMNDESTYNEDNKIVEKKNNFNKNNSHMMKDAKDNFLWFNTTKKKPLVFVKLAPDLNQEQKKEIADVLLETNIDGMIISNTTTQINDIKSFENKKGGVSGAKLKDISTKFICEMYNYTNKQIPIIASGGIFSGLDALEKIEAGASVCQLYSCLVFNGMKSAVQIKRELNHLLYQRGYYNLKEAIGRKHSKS

[15] = P. aeruginosa biofilm formation inhibitors, primary screen, strain PAO1, LB-PBS medium, absorbance 600 nm (AID 1176); note: test concentration not given here; conditions: P. aeruginosa PAO1 growth/biofilm, A600, 12 h; higher = more signal
[16] = S. cerevisiae RM11-1a growth modifiers, primary screen, strain RM11-1a, OD600, basal, 24 h (AID 1177); conditions: OD600, 24 h, higher = more signal, called active from +8 up or from −8 down;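 note: cultures grown under basal conditions with no added stressor; test concentration not given here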
[17] = E. coli acrAB mutant growth effects, primary screen, E. coli filamentation inducers, strain DRC39, OD650, 24 h (AID 1178); conditions: higher = more signal, called active from +8 up or from −8 down;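 note: growth measured as culture turbidity by optical density at 650 nm; test concentration not given here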
[18] = E. coli acrAB mutant growth effects, primary screen, E. coli filamentation inducers, strain DRC39, OD650, 48 h (AID 1179);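 note: screen aims at cell division blockers that make cells filament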; conditions: E. coli DRC39 delta-acrAB growth, higher = more signal, called active from +8 up or from −8 down
[19] = RPMI8226 myeloma cell viability, profiling panel, resazurin fluorescence, basal, 24 h, PK04 Diversity Set (AID 1180); conditions: higher = more signal;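 note: RPMI8826 multiple myeloma cell line at 5000 cells per well; test concentration not given here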
[20] = target: E3 ubiquitin-protein ligase XIAP (Homo sapiens) (UniProt P98170); assay: XIAP binders, primary screen, biophysical, small-molecule microarray, fluorescence 635 nm (AID 1181); conditions: small-molecule microarray binding, higher = more signal;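 note: score merges 667 nm emission and signal to noise over triplicate slides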
E3 ubiquitin-protein ligase XIAP (Homo sapiens), sequence (P98170 whole entry, looked up): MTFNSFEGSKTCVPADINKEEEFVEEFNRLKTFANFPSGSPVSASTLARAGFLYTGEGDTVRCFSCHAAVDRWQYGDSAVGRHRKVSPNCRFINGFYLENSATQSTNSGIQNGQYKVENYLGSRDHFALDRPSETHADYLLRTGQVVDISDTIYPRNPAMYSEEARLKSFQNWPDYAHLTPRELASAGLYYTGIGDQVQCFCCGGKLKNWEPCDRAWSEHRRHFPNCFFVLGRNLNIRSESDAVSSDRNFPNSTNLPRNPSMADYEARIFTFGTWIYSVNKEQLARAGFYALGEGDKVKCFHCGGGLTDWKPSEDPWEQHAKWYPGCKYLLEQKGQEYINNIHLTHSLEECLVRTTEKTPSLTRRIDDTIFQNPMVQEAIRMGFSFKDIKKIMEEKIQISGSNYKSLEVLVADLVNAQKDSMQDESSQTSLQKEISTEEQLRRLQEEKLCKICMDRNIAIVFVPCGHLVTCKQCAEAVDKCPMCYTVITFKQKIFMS

Structure (SMILES)	z-score [1]	z-score [2]	z-score [3]	z-score [4]	z-score [5]	z-score [6]	z-score [7]	z-score [8]	z-score [9]	z-score [10]	z-score [11]	z-score [12]	z-score [13]	composite z-score [14]	z-score [15]	z-score [16]	z-score [17]	z-score [18]	z-score [19]	composite z-score [20]
O=C1OCCC/C=C\[C@H]2OC34C=CCN(CCN5CCOCC5)C(=O)[C@H]3N(CCCO)C(=O)[C@@H]4C12 (stereo not given in full)	-0.235	1.01	-0.631	1.19	-0.87	-1.01	-0.734 (inactive)	0.806	0.486	0.116 (inactive)	-0.0764	-0.314 (inactive)	-0.146 (inactive)	-0.053 (inactive)	-0.525 (inactive)	-1.22 (inactive)	-0.0395 (inactive)	-0.125 (inactive)	0.125	0.138
C=CCNC(=O)[C@H]1[C@@H]2C(=O)O[C@@H](c3ccccc3)[C@@H](c3ccccc3)N2[C@@H](c2ccccc2OCCO)[C@]12C(=O)Nc1ccc(C#CC3=CCCCC3)cc12	-1.64	1.04	-4.21	-3.35	-4.07	-1.84	2.75 (inactive)	-0.853	-1.84	-1.27 (inactive)	-2.93	1.97 (inactive)	-8.87 (active)	0.266 (inactive)	1.89 (inactive)	3.11 (inactive)	-0.639 (inactive)	-0.0547 (inactive)	-7.09	0.112
COc1cc2c(cc1OC)CN(C(=O)[C@H]1[C@@H]3C(=O)O[C@@H](c4ccccc4)[C@@H](c4ccccc4)N3[C@@H](c3ccc(O)cc3)[C@]13C(=O)Nc1ccc(C#CC4=CCCCC4)cc13)CC2	-0.59	0.474	0.679	-0.35	-2.23	-0.259	2.83 (inactive)	-0.243	-0.101	-0.435 (inactive)	-0.436	-1.16 (inactive)	-0.16 (inactive)	-1.05 (inactive)	1.08 (inactive)	0.449 (inactive)	-0.222 (inactive)	-0.273 (inactive)	0.916	-0.359
CN(C)CCCNC(=O)[C@@]1(c2ccc([N+](=O)[O-])cc2)CC(=O)N(C2CCCCC2)[C@@H]1c1ccc(CO)cc1I	-4.33	0.184	-5.13	-3.86	-4.36	-3.14	0.499 (inactive)	-0.952	-2.31	-6.55 (inactive)	-6.5	-11.7 (active)	-9.1 (active)	-1.19 (inactive)	0.0714 (inactive)	0.344 (inactive)	0.725 (inactive)	-1.28 (inactive)	-6.61	0.125
C=C(CCCC)C(=O)CC[C@H](OC(C)=O)c1cccc(OCCO)c1	-0.0802	1.62	-0.889	-1.12	-1.18	-0.525	0.906 (inactive)	0.139	-0.964	-0.252 (inactive)	0.0379	-1.43 (inactive)	-0.602 (inactive)	-1.08 (inactive)	-0.387 (inactive)	-0.561 (inactive)	-0.878 (inactive)	-0.873 (inactive)	-0.482	-0.0746
CC(=O)N1Cc2ccccc2C[C@@]2(COC(c3ccc(OCCCO)cc3)=N2)C1=O	1.23	1.93	2.01	-2	0.151	0.933	1.59 (inactive)	-0.894	-0.394	0.89 (inactive)	1.17	-0.797 (inactive)	-0.15 (inactive)	-0.469 (inactive)	2.26 (inactive)	-0.723 (inactive)	1.73 (inactive)	2.3 (inactive)	0.266	1.2
CCOC(=O)[C@H]1C/C=C/C[C@H](C(=O)OCC)C(=O)O[C@H]2[C@@H](OC)O[C@H](CO)[C@@H](OC(=O)Nc3ccc(C#N)cc3)[C@@H]2OC1=O	-2.47	1.37	-4.91	-3.15	-4.11	-2.79	1.14 (inactive)	-0.975	-2.11	-4.98 (inactive)	-4.61	0.516 (inactive)	-8.87 (active)	-1.26 (inactive)	1.94 (inactive)	-0.166 (inactive)	1.1 (inactive)	1.58 (inactive)	-7.15	0.122
CC(=O)NCCCC[C@@H]1NC(=O)[C@@H]2C[C@H](C(=O)NCCCCN(C)C)[C@H](c3cccc(OCCO)c3)N2C1=O	0.0857	-0.749	-0.506	-0.589	-0.486	-0.085	-0.24 (inactive)	-0.569	-0.436	0.604 (inactive)	1.03	0.108 (inactive)	-0.721 (inactive)	-0.446 (inactive)	-0.875 (inactive)	0.0173 (inactive)	0.374 (inactive)	0.313 (inactive)	0.507	-0.404
[N-]=[N+]=Nc1ccccc1C[C@]1(C(N)=O)N=C(c2ccc(OCCCO)cc2)O[C@H]1c1ccccc1	0.0914	0.124	-0.0857	-1.9	-0.495	-0.543	-0.387 (inactive)	-0.265	-0.0874	0.453 (inactive)	0.329	-0.936 (inactive)	-1.02 (inactive)	0.667 (inactive)	1.16 (inactive)	1.33 (inactive)	0.0314 (inactive)	-0.665 (inactive)	-1.03	-0.108
CN1C(=O)[C@]2(Cc3ccccc3)N=C(c3ccc(OCCCO)cc3)O[C@@H]2c2ccccc21	-1.55	1.71	-1.68	-1.76	-4.34	0.288	0.686 (inactive)	-1.16	-0.976	-1.81 (inactive)	-0.635	-1.79 (inactive)	-2.57 (inactive)	0.539 (inactive)	0.814 (inactive)	1.13 (inactive)	0.757 (inactive)	0.0422 (inactive)	-2.41	0.0617
CC(C)C(CO)N1C(=O)[C@@H]2[C@H]3C(=O)OCC=C[C@H]3OC23C=CCN(C(C)C)C(=O)[C@@H]13 (stereo not given in full)	-0.368	0.877	-0.185	-0.181	0.642	-0.304	0.148 (inactive)	-0.0287	-0.0116	0.711 (inactive)	1.18	0.55 (inactive)	0.713 (inactive)	0.0658 (inactive)	-0.565 (inactive)	0.73 (inactive)	0.074 (inactive)	-0.137 (inactive)	0.634	-0.0719
COc1ccc(CCN2C(=O)[C@@]3(Cc4ccccc42)c2ccccc2C(=O)N(Cc2ccccc2C(F)(F)F)[C@H]3c2ccc(CO)cc2)cc1	-0.306	0.885	-0.863	0.122	-1.57	-0.739	-0.753 (inactive)	0.923	-1.59	0.639 (inactive)	-0.104	0.512 (inactive)	0.35 (inactive)	-21.6 (active)	0.31 (inactive)	-0.443 (inactive)	-0.0813 (inactive)	-0.374 (inactive)	-0.816	-0.0102
COc1ccc(C(=O)Nc2ccc(CN3C(=O)[C@@]4(O[C@@H](CCO)[C@H]([Si](C)(C)c5ccc(OC)cc5)[C@H]4C)c4ccccc43)cc2)cc1	-4.06	-0.736	-4.64	-2.64	-4.32	-2.53	1.16 (inactive)	-1.12	-2.2	-3.84 (inactive)	-4.21	-3.8 (inactive)	-9.13 (active)	-0.851 (inactive)	2.25 (inactive)	3.08 (inactive)	1.53 (inactive)	-0.0036 (inactive)	-5.97	-0.172
[N-]=[N+]=NCc1ccccc1[C@H]1OC(c2ccc(OCCCO)cc2)=N[C@@]1(Cc1ccccc1)C(=O)NCc1ccccc1	-0.649	0.399	0.71	-2.04	-3.49	0.343	0.544 (inactive)	-1.35	-0.765	0.789 (inactive)	0.294	-0.223 (inactive)	-0.666 (inactive)	-0.407 (inactive)	0.702 (inactive)	0.747 (inactive)	0.431 (inactive)	0.0009 (inactive)	-0.34	0.58
C[C@@]1([C@@H](NC(=O)c2ccccc2)c2ccc(-c3ccccc3)cc2)C[C@H]1C1CCCCC1	-1.35	-0.502	-0.687	-0.646	-1.28	-0.964	-1.22 (inactive)	0.318	-0.308	-1.2 (inactive)	-1.32	1.14 (inactive)	-1.93 (inactive)	-0.712 (inactive)	1.57 (inactive)	0.0656 (inactive)	-1.59 (inactive)	-1.17 (inactive)	-0.675	-0.117
O=C1OCC=C[C@H]2OC34C=CCN(c5ccc6ccccc6c5)C(=O)[C@H]3N(CCCCCCO)C(=O)[C@@H]4[C@@H]12 (stereo not given in full)	0.429	-0.358	0.878	1.38	-0.0053	0.631	0.613 (inactive)	-0.979	0.469	0.61 (inactive)	0.551	-0.7 (inactive)	0.645 (inactive)	-1.24 (inactive)	-0.717 (inactive)	-0.472 (inactive)	0.841 (inactive)	0.982 (inactive)	0.683	0.086
O=C1O[C@H](c2ccccc2)[C@H](c2ccccc2)N2[C@H]1[C@@H](C(=O)Nc1nc3ccccc3s1)[C@]1(C(=O)Nc3ccc(C#CC4(O)CCCCCC4)cc31)[C@H]2c1ccc(OCCO)cc1	-0.128	1.45	-0.318	-1.89	-2	-3.77	-0.727 (inactive)	-1.22	-1.41	0.634 (inactive)	-0.43	1.16 (inactive)	-1.4 (inactive)	-0.568 (inactive)	4.15 (inactive)	0.773 (inactive)	-0.34 (inactive)	-0.706 (inactive)	-1.1	0.167
